Source: PubChem BioAssay (several laboratories)
tim10-1 inh: growth inhibitors of tim10-1 mutant yeast, primary screen, luminescence, uHTS | AID 463190, 2010 | inhibition, % at 20 µM | S. cerevisiae tim10-1 ts strain growth, BacTiter-Glo, 24 h | actives 2.2% (n = 330,000);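 active = inhibition of at least 40%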;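 also: mutant grown at 25 °C; 0% = DMSO wells with yeast and 100% = wells holding no yeast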
NLRP3 yeast inh: NALP3 inflammasome inhibitors in reconstituted yeast, primary screen, luminescence, uHTS | Yeast reconstituted NLRP3/ASC/caspase-1, beta-gal luminescence, 24 h | inhibition, % at 10 µM | actives 0.39% (n = 330,000);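 active = inhibition of 50% or more; inactive = inhibition below 50%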;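 also: plate controls were induced DMSO wells for no effect and uninduced yeast grown without galactose for full effect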
NALP1 inh: NALP1 inflammasome inhibitors in reconstituted yeast, colorimetric, S. cerevisiae, triplicate retest | S. cerevisiae NALP1/ASC/caspase-1 growth, X-gal OD620, 72 h | actives 0.61% (n = 280,000) | inhibition, % at 10 µM; in the data active = inhibition mostly above about 24%, no sharp cut-off; inactive = mostly below about 32%
tim23-1 inh: growth inhibitors of tim23-1 mutant yeast, primary screen, luminescence, uHTS; inhibition, % at 20 µM; actives 1.3% (n = 330,000); S. cerevisiae tim23-1 growth, BacTiter-Glo luminescence, 24 h; AID 463212, 2010;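 active = growth inhibition of the mutant yeast at or above 50%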;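 also: temperature-sensitive mutant grown at 25 °C; plate controls were DMSO-treated mutant yeast for no effect and medium wells lacking yeast for full effect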
PfHsp90 set2: growth inhibition of PfHsp90-expressing yeast, primary screen, antimalarial PfHsp90 inhibitor project, S. cerevisiae, BacTiter-Glo luminescence, single point, set 2. BacTiter-Glo ATP, 48 h; yeast lacking PDR1 and PDR3 efflux regulators. inhibition, % at 9.4 µM. AID 504621, 2011. actives 0.32% (n = 310,000);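 active = every replicate shows inhibition above about 80%, whatever the replicate mean, limit read from the data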;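 also: 0% = DMSO neutral controls and 100% = 20 µM radicicol positive controls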
TIM10 inh: growth inhibitors of isogenic TIM10 control yeast, primary screen, counter-screen for tim10-1 yeast inhibitor project, luminescence, uHTS; AID 463195, 2010; inhibition, % at 10 µM; S. cerevisiae TIM10 strain growth, BacTiter-Glo luminescence, 24 h; actives 1.4% (n = 330,000);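 active = inhibition of 40% or more at the single tested concentration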;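 also: wild-type TIM10 isogenic control strain grown at permissive 25 °C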
NALP3 confirm: NALP3 inhibitors retested in yeast, confirmation, luminescence, single concentration | shares compounds with NLRP3 yeast inh | yeast expressing human NALP3 | inhibition, % at 10 µM | actives 81% (n = 1,300); in the data active = inhibition above about 48%
Casp1-ASC yeast: CASP1-PYCARD signaling inhibition in yeast, confirmatory test, counterassay for NLRP3 inhibitor program, one-dose; shares compounds with NLRP3 yeast inh; yeast expressing Caspase-1-ASC, luminescence counter screen; inhibition, % at 10 µM; actives 66% (n = 1,000); AID 488784, 2010
NALP3 retest: NALP3 inhibitors in yeast, repeat test, confirmation, luminescence, single concentration, retest; actives 53% (n = 1,000); inhibition, % at 10 µM; yeast expressing human NALP3, luminescence read-out; shares compounds with NLRP3 yeast inh
Numbers without * were called inactive; / = not tested or not shown. The list is not random: actives were taken first. Their share in the collection is about 4.1%. Rule as the data show it, unless noted: active = inhibition above about 50%; inactive = the rest.

SMILES | tim10-1 inh | NLRP3 yeast inh | NALP1 inh | tim23-1 inh | PfHsp90 set2 | TIM10 inh | NALP3 confirm | Casp1-ASC yeast | NALP3 retest
O=C(Nc1ccc(Cl)cc1)N(Cc1nc2ccccc2c(=O)[nH]1)Cc1cccs1 | 33 | 14 | 13 | 26 | 13 | 8 | / | / | /
O=c1cc(CSc2ccc(Cl)cc2)nc(-c2ccccn2)[nH]1 | 27 | 64* | 27 | 25 | 105* | -33 | 84* | 97* | 91*
CC(C)NC(=O)[C@]1(C)CCC[C@@]2(C)C3CC[C@@]4(C)C[C@]3(CCC21)CC4=O (stereo partly drawn) | 15 | 59* | / | 45 | 36 | 4 | 49 | 53* | 53*
Cc1ccc(C)c(NC(=O)c2cc3ccccc3o2)c1 | 25 | 55* | 21 | 31 | -3 | -14 | 44 | 52* | 41
CC(Nc1ccc(F)cc1)=[N+](C)CCNS(=O)(=O)c1ccc(Cl)cc1 | 10 | 8 | -12 | 15 | -22 | 3 | / | / | /
CN(C)S(=O)(=O)c1ccc(C(=O)NNC(=O)C23CC4CC(CC(C4)C2)C3)cc1 | -9 | 15 | / | -4 | 4 | 4 | / | / | /
CCOc1ccccc1NC(=O)COc1cccnc1[N+](=O)[O-] | 4 | 59* | / | 28 | -4 | 6 | 74* | / | /
CSc1nc2ccc(S(=O)(=O)N3CCCC3)cc2s1 | -8 | 85* | 13 | -2 | 7 | -10 | 86* | 86* | 80*
Cc1ccc(S(=O)(=O)/N=C(/Nc2ccc(F)cc2F)c2ccccc2)cc1 | 24 | 20 | 12 | 27 | 6 | 10 | / | / | /
CCc1cc(C(=O)Nc2cc(Cl)ccc2N2CCN(C)CC2)sc1C | -3 | 67* | / | 11 | 7 | -2 | 79* | 77* | 73*
Cc1cc(C(=O)NNC(=O)c2ccc(C)c([N+](=O)[O-])c2)c(C)o1 | -13 | 10 | / | 0 | -5 | -10 | / | / | /
Cc1ccc(C(=O)NCCC(=O)NCc2ccco2)cc1 | 0 | 13 | 3 | -1 | -23 | 0 | / | / | /
CCCCCCCCNC(C)C(O)c1ccc(SC(C)C)cc1 (stereo not drawn) | 21 | 67* | 78* | 38 | -35 | -81 | 64* | 52* | 64*
Cc1ccc(S(=O)(=O)N2CCCCC2)cc1NC(=O)CSc1nc(N)cc(=O)[nH]1 | -5 | 17 | / | 10 | -8 | 3 | / | / | /
CC1=CC2=NC(=O)/C(=C\c3cccn3CCOc3cccc(C)c3)C(=N)N2O1 | 14 | 60* | 47 | 28 | 15 | 12 | 3 | / | /
COc1ccc(NC(=O)c2cccc3ccccc23)cc1 | -6 | 26 | 6 | 2 | -15 | 2 | / | / | /
COc1ccc(Cn2c(C3CCCCC3)nc3c(c(=O)c4ccccc4n3C)c2=O)cc1 | -7 | 1 | -9 | 10 | / | 4 | / | / | /
NCCc1nnc(SCc2ccccc2)o1 | 7 | 61* | 16 | 3 | 29 | -9 | 75* | 61* | 61*
NC(=O)c1cccc2c1-c1ccccc1/C2=N/NC(N)=S | -13 | 27 | -16 | 20 | 0 | 12 | / | / | /
COc1ccc2[nH]c(C)c(CCNC(=S)Nc3ccccc3C)c2c1 | 29 | 4 | 16 | 6 | 19 | 12 | / | / | /
O=C1c2ccsc2SCCN1Cc1ccccc1 | 26 | 58* | 8 | 11 | 11 | -8 | 43 | 48 | 47
O=C(Nc1ccc2c(c1)OCCO2)c1cc2ccccc2o1 | 2 | 53* | 18 | 30 | -9 | 30 | 69* | 63* | 73*
Cn1c(C(=O)N2CCCc3ccccc32)cc2sccc21 | 21 | 51* | -2 | 45 | -6 | 31 | 64* | 40 | 35
CCOC(=O)N1CCN(C(=O)c2cc(-c3ccc(F)cc3)[nH]c2C)CC1 | 18 | -5 | 12 | 11 | / | 15 | / | / | /
Cn1c(=O)c2c(nc(Sc3ncnn3CC(=O)N3CCOCC3)n2C)n(C)c1=O | 1 | 5 | / | 11 | 1 | -5 | / | / | /
SMILES | tim10-1 inh | NLRP3 yeast inh | NALP1 inh | tim23-1 inh | PfHsp90 set2 | TIM10 inh | NALP3 confirm | Casp1-ASC yeast | NALP3 retest
CCOc1ccc(NC(=O)CN(C)C(=O)c2n[nH]c(=O)c3ccccc23)cc1OCC | -2 | 17 | / | -12 | -37 | 8 | / | / | /
COc1ccccc1NC(=O)COc1cccnc1[N+](=O)[O-] | 14 | 51* | / | 5 | / | 9 | 67* | 75* | 62*
COc1ccc(S(=O)(=O)N2CCN(CCOc3ccc(Br)cc3)CC2)cc1OC | 20 | 24 | / | 32 | -5 | 13 | / | / | /
O=C(O)c1ccc(N2C(=O)C3C4c5ccccc5C(Br)(c5ccccc54)C3C2=O)cc1 (stereo not drawn) | 18 | 5 | -9 | 20 | 29 | -6 | / | / | /
Cc1ccccc1C(=O)NNC(=O)c1cccc(Br)c1 | 10 | 1 | 10 | 20 | 5 | 3 | / | / | /
COc1ccc(NC(=O)c2ccco2)cc1NC(=O)c1ccc(C)cc1 | -42 | 28 | -4 | -35 | / | -6 | / | / | /
Clc1ccc(Cl)c(OCCCCN2CCCCC2)c1 | -55 | 34 | 4 | 0 | -4 | -55 | / | / | /
CCOc1cc(N2CCOCC2)c(OCC)cc1NC(=O)c1oc2ccccc2c1C | 11 | 7 | 0 | 13 | 15 | -2 | / | / | /
Fc1cccc(/C=N/Nc2nncc3ccccc23)c1 | 10 | 57* | 12 | 18 | 12 | 18 | 63* | 44 | 38
CC(C(=O)Nc1ccc(Cl)cc1)N1C(=O)NC2(CCCC2)C1=O (stereo not drawn) | 5 | 28 | 2 | 22 | 0 | -8 | / | / | /
O=C(CSc1ccccc1F)NNC(=O)c1ccncc1 | 0 | -3 | / | -6 | 6 | 1 | / | / | /
COc1ccc2cc1Oc1ccc(cc1)C[C@H]1c3c(cc(OC)c4c3Oc3c(ccc5c3[C@H](C2)N(C)CC5)O4)CCN1C | -37 | 69* | / | -43 | 14 | -13 | 53* | 57* | 69*
CCOC(=O)N1C(=O)[C@](CC)(c2ccccc2)N1C(=O)OCC | 2 | 3 | 29 | 17 | 28 | 15 | / | / | /
CCCCc1ccc(-c2nc(N)n[nH]2)cc1 | 36 | 54* | 14 | 29 | -52 | 25 | 78* | 95* | 85*
CCC(=O)N1CCN(CCN=CC2=C(O)CC(c3ccc(OC)cc3)CC2=O)CC1 (stereo not drawn) | 15 | 53* | 39 | 21 | -18 | -1 | 35 | / | /
